The list is a sample of the results.
PostGolgi yeast: growth inhibition of a yeast mutant, post-Golgi transport screen. post-Golgi transport phenotypic cell assay. inhibition, % at 10 µM. 0.9% of 98,000 active;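 note: yeast cells grown in 1536-well plates; yeast grown about 18 h at 30C before absorbance read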
CYP2C19 act: increases human CYP2C19 enzyme activity; P33261; recombinant CYP2C19, luciferin-H EGE luminescence; stronger effect = higher value; 0 = fully inhibited enzyme, 1 = untreated enzyme; activation factor at 5 µM; 96,000 tested, under 10 active; AID 1025;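 active = activation factor of at least 2 at 5 µM in the primary screen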;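 note: 0 = wells with 2.5 mM tranylcypromine and 1 = vehicle-only wells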
CYP2C9 inh: human CYP2C9 inhibition. P11712. CYP2C9 Supersomes, luciferin-H conversion, luminescence. inhibition, % at 5 µM. 20% of 96,000 active;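 active = blocking of liver enzyme CYP2C9 beyond about 50% at 5 µM, limit read from the data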
Target sequence (P11712 whole entry, looked up): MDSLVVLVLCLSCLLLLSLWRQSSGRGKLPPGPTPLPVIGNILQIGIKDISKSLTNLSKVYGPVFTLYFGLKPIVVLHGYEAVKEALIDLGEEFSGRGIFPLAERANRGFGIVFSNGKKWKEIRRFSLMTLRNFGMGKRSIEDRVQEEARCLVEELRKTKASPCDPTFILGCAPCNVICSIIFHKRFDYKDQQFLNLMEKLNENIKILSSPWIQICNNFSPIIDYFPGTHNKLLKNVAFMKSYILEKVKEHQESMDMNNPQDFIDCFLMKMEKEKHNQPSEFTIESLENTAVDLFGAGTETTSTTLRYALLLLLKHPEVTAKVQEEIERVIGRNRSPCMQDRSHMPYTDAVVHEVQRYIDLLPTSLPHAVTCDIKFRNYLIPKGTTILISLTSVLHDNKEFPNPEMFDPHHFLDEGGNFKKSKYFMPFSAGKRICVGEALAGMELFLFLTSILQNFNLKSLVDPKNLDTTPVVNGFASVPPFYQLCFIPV
PostGolgi ctrl: growth of the yeast control strain, post-Golgi counter-screen; efflux-deficient yeast background strain, growth absorbance A615, 16 h; inhibition, % at 10 µM; 5% of 98,000 active; AID 738
CYP2C19 inhib: inhibitors of human CYP2C19 | P33261 | CYP2C19 Supersomes, luciferin-H EGE luminescence, 30 min | inhibition, % at 5 µM | 21% of 96,000 active | AID 778;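 active = CYP2C19 inhibition above a set limit at 5 µM in the primary screen, cut at about 50% in these data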;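 note: plate controls were negative control wells for no effect and 2.5 mM tranylcypromine positive control for full effect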
CYP2C9 activ: activators of human CYP2C9; P11712; 1.4% of 96,000 active; AID 1024; activation factor at 5 µM; recombinant CYP2C9, luciferin-H conversion, luminescence; stronger effect = higher value; factor 1 = untreated enzyme, 0 = blocked;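 active = activation factor of 2 or more for CYP2C9 at a 5 µM dose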;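 note: 0 = sulfaphenazole-blocked wells and 1 = vehicle-only wells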
* marks the source's active call; other numbers are inactive results. Cut-off read from the data, not from the text of the source, unless noted: active = inhibition above about 30%; inactive = the rest.

Results for COc1ccccc1N1CCN(S(C)(=O)=O)CC1 ?
PostGolgi yeast: 2; CYP2C19 act: 0.8; CYP2C9 inh: 2; PostGolgi ctrl: 3; CYP2C19 inhib: 19; CYP2C9 activ: 1

What do the screens show for `COCCN1Cc2cccc(C(=O)Nc3c(C)cccc3C)c2C1=O`?
PostGolgi yeast: 6; CYP2C19 act: 0.6; CYP2C9 inh: 25; PostGolgi ctrl: 11; CYP2C19 inhib: 42; CYP2C9 activ: 0.8

Results for CN1CCN(c2nc3ccccc3nc2C(C#N)C(=O)OC2CCCCC2)CC1 (stereo unspecified) ?
PostGolgi yeast: 2; CYP2C19 act: 0.9; CYP2C9 inh: 9; PostGolgi ctrl: 17; CYP2C19 inhib: 13; CYP2C9 activ: 0.9

How did Nn1c(SCC(=O)Nc2ccc3c(c2)OCO3)nnc1-c1ccncc1 do in these assays?
PostGolgi yeast: 13; CYP2C19 act: 1; CYP2C9 inh: 22; PostGolgi ctrl: -1; CYP2C19 inhib: -2; CYP2C9 activ: 0.8

Results for CSc1nnc(C2CCCN2)n1C (stereo unspecified) ?
PostGolgi yeast: 4; CYP2C19 act: 1.2; CYP2C9 inh: -22; PostGolgi ctrl: 4; CYP2C19 inhib: -17; CYP2C9 activ: 1.2

How did CCCCN(CC)c1nc(-c2ccncc2)nc2ccccc12 do in these assays?
PostGolgi yeast: 5; CYP2C19 act: 0; CYP2C9 inh: 94*; PostGolgi ctrl: 63*; CYP2C19 inhib: 96*; CYP2C9 activ: 0.1

How did CCc1ccccc1NC1=NCC(=O)N1C1CCCCC1 do in these assays?
PostGolgi yeast: -1; CYP2C19 act: 0.4; CYP2C9 inh: 53*; PostGolgi ctrl: 9; CYP2C19 inhib: 56*; CYP2C9 activ: 0.5

Results for Cc1cccc2cc(CN(Cc3cccnc3)C(=O)c3ccccc3F)c(Cl)nc12 ?
PostGolgi yeast: 1; CYP2C19 act: 0.3; CYP2C9 inh: 55*; PostGolgi ctrl: 17; CYP2C19 inhib: 68*; CYP2C9 activ: 0.4

Results for Cc1nc([N+](=O)[O-])c(Br)n1CC(=O)c1ccc(Cl)cc1 ?
PostGolgi yeast: 19; CYP2C19 act: 0.7; CYP2C9 inh: 66*; PostGolgi ctrl: 22; CYP2C19 inhib: 27; CYP2C9 activ: 0.3

Results for O=C(NCC(c1cccnc1)N1CCN(c2ccccc2F)CC1)C1CCCCC1 (stereo unspecified) ?
PostGolgi yeast: -2; CYP2C19 act: 0.2; CYP2C9 inh: 49; PostGolgi ctrl: 4; CYP2C19 inhib: 79*; CYP2C9 activ: 0.5

What do the screens show for `COc1ccc(C2NC(c3ccc(OC)c(OC)c3OC)C(C)C(=O)C2C)c(OC)c1OC` (stereo unspecified)?
PostGolgi yeast: 2; PostGolgi ctrl: 3

What do the screens show for `CCOC(=O)/C=C1\SCC(=O)N1Cc1ccc(Br)cc1`?
PostGolgi yeast: 0; PostGolgi ctrl: 4

What do the screens show for `Cc1ccc(C(=O)C2=C(O)C(=O)N(CCCN(C)C)C23C(=O)N(C)c2ccccc23)o1` (stereo unspecified)?
CYP2C19 act: 0.9; CYP2C9 inh: -8; CYP2C19 inhib: 9; CYP2C9 activ: 1.1

How did O=c1cnn(-c2ccccc2)c(-c2ccccc2)c1 do in these assays?
PostGolgi yeast: 13; CYP2C19 act: 1; CYP2C9 inh: 31; PostGolgi ctrl: 14; CYP2C19 inhib: -2; CYP2C9 activ: 0.7

How did CCC(C)(C)n1nnnc1C(c1ccc(O)c(OC)c1)N1CCN(c2nc3ccccc3s2)CC1 (stereo unspecified) do in these assays?
PostGolgi yeast: 3; CYP2C19 act: 0.7; CYP2C9 inh: 77*; PostGolgi ctrl: 8; CYP2C19 inhib: 29; CYP2C9 activ: 0.2

Results for O=C1CC(c2ccsc2)c2cc3c(cc2N1)OCCO3 (stereo unspecified) ?
PostGolgi yeast: -3; CYP2C19 act: 0.8; CYP2C9 inh: 42; PostGolgi ctrl: 15; CYP2C19 inhib: 21; CYP2C9 activ: 0.6

What do the screens show for `O=C(CSc1nnc(CNC(=O)c2c(F)cccc2Cl)o1)c1ccccc1`?
PostGolgi yeast: 0; PostGolgi ctrl: 4

How did COc1ccc(OC)c(NC(=O)Cn2cc(C(=O)c3ccco3)c3ccccc32)c1 do in these assays?
PostGolgi yeast: 5; CYP2C19 act: 0; CYP2C9 inh: 98*; PostGolgi ctrl: 11; CYP2C19 inhib: 96*; CYP2C9 activ: 0

What do the screens show for `Cc1ccc(C(=O)/C=C/c2ccc3c(c2)OCO3)o1`?
PostGolgi yeast: -9; CYP2C19 act: 0.5; CYP2C9 inh: 34; PostGolgi ctrl: 13; CYP2C19 inhib: 54*; CYP2C9 activ: 0.7

Results for O=C(Nc1sc2c(c1C(=O)NCc1ccco1)CCCC2)c1ccc2c(c1)OCO2 ?
PostGolgi yeast: -7; CYP2C19 act: 0.4; CYP2C9 inh: 84*; PostGolgi ctrl: 22; CYP2C19 inhib: 63*; CYP2C9 activ: 0.2

How did C=CCn1c(NCCO)nc2sc3c(c2c1=O)CCC3 do in these assays?
PostGolgi yeast: -6; CYP2C19 act: 0.9; CYP2C9 inh: 9; PostGolgi ctrl: 19; CYP2C19 inhib: 13; CYP2C9 activ: 0.9

Results for O=C(Nc1ccc(OCC(=O)N2CCN(S(=O)(=O)c3ccccc3)CC2)cc1)c1ccco1 ?
PostGolgi yeast: 0; CYP2C19 act: 1; CYP2C9 inh: 3; PostGolgi ctrl: 7; CYP2C19 inhib: -3; CYP2C9 activ: 1

How did COc1ccc(OC)c(Nc2nc(N)nc(CSc3nnc(-c4ccncc4)o3)n2)c1 do in these assays?
PostGolgi yeast: -4; CYP2C19 act: 1; CYP2C9 inh: 46; PostGolgi ctrl: 4; CYP2C19 inhib: 1; CYP2C9 activ: 0.5

How did Cc1cc(OCC(=O)Nc2ccncc2)cc(C)c1Br do in these assays?
PostGolgi yeast: 2; CYP2C19 act: 0; CYP2C9 inh: 99*; PostGolgi ctrl: 12; CYP2C19 inhib: 100*; CYP2C9 activ: 0

How did O=C(NC(=O)c1ccncc1)NC(c1ccccc1)c1ccccc1 do in these assays?
PostGolgi yeast: 0; CYP2C19 act: 0.7; CYP2C9 inh: 34; PostGolgi ctrl: 10; CYP2C19 inhib: 34; CYP2C9 activ: 0.7

Results for CCOC(=O)C1=C(c2ccccc2)OC(N)=C(C#N)C1c1ccc(Cl)s1 (stereo unspecified) ?
PostGolgi yeast: -2; CYP2C19 act: 0.7; CYP2C9 inh: 22; PostGolgi ctrl: 12; CYP2C19 inhib: 34; CYP2C9 activ: 0.8

Results for Cc1sc2nc(SCc3nc(-c4cccs4)no3)n(-c3ccccc3)c(=O)c2c1C ?
PostGolgi yeast: -9; CYP2C19 act: 0.8; CYP2C9 inh: 66*; PostGolgi ctrl: 0; CYP2C19 inhib: 20; CYP2C9 activ: 0.3

How did Cc1ccc(-c2nnc(N3CCCCC3)c3ccccc23)cc1S(=O)(=O)NCC1CCCO1 (stereo unspecified) do in these assays?
PostGolgi yeast: 0; CYP2C19 act: 0.9; CYP2C9 inh: 46; PostGolgi ctrl: 13; CYP2C19 inhib: 10; CYP2C9 activ: 0.5

Screening data (PubChem BioAssay)
